Experimental findings from PubChem BioAssay AID1347426 (Functional Genomics Laboratory (NCATS/FGL), 2020) are described below.

The campaign covered roughly 31,000 sequences. About 1,400 (4.5%) were called active.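 Rule for the calls: active = median seed-adjusted z-score above 1 or below -1; inactive = the rest.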 This excerpt belongs to a sample that is enriched for actives.

This test is described as follows: Novel Modifiers of Survival Motor Neuron (SMN) Protein: Gene Identification via Genome-wide siRNA Screen.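 Note: luminescence tracks full-length SMN protein made from the SMN2 reporter.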 The note with it: HEK293T SMN2-luciferase reporter, siRNA knockdown, 72 h; actives lie on both sides. Put shortly: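 siRNA screen, 10418 genes ×3 siRNAs; 1 pmol/well, lipid reverse transfection into HEK293T SMN2-luc reporter line. 72 h, 37 °C, 5% CO2; ONE-Glo readout. Data: neg-ctrl normalized, log10, MAD; hit = MAD >1.0 or < -1.0.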
(In general: In a reporter assay the amount or activity of a reporter protein is the signal.)
Consider GGAAGAACGUGUAACCGAATT against RDX, for which the median seed-adjusted z-score was 0.123 (inactive).
For CGGUGACUCUUUAUGCACATT against PMPCB the value was 0.507 (inactive); for GGUUGUUUUGGAAACCGAATT against NAT12, -0.0807 (inactive); for GCAGUACAGUGAAUGCCGATT against AKAP8, -0.252 (inactive).
For GGAUCGUGGUCUUUCCAAATT against FNTA the value was 1.04 (active); for GCCUAGAAUUUGUAUCCCATT against ATXN2, 0 (inactive).
Next, GUCCGUUAACUAUCUGUUATT against GNAI3: 0.0656 (inactive); AAUUCUACGAGUCCAAGUATT against GPS1: 0.205 (inactive); GGCUUAUGGAGAUAUGAAUTT against PPFIA2: 0.176 (inactive).
Take CACUACUAAAAACCUAAAATT against EFHD2: the median seed-adjusted z-score was 0.874 (inactive).
In the case of GCACCUGAAUGACACGCAATT against HOXD1, the median seed-adjusted z-score is 0.144 (inactive).
Turning to GCAUCUACGUGGGUAACUUTT against SFRS1, the median seed-adjusted z-score was -1.66 (active).
Regarding CCAUGUUACCAUACAAUAATT against MXD1, the median seed-adjusted z-score is -0.763 (inactive).
Turning to CAGGUGAUGUGAUAUCAUATT against VGLL2, the median seed-adjusted z-score is -0.0234 (inactive).
For UCAUCUUCUUUGACCCAGATT against HNF4A the value was -0.0274 (inactive).
For CCUGAUGUCUUAUCUCAGATT against ZNF398 the value was 0.119 (inactive); for GUUGAUAAGUUUUACCGAUTT against ADAM19, 0.0996 (inactive); for GAAACAACUUGAUUUCGAATT against PCDHB8, 1.15 (active).
Next, GUCCAAAUACAGUCUCUUATT against MAP3K14: -0.0609 (inactive).
Consider UCAACUGCCCAUACACUUATT against LOC647743, for which the median seed-adjusted z-score was -0.203 (inactive).
AGAUCGCUGUCAAAACCCUTT against GFOD1: the median seed-adjusted z-score was 0.923 (inactive).
Next, GUAUACUCCAGAACAAGUATT against ALDOB: -1.34 (active); GCAUCUCAUCGGAAGAGGATT against MAP3K12: -0.6 (inactive); GGAUAUUGCGUUUGGAACATT against TDP1: -0.352 (inactive).
Turning to AGAUCAUUGCUUUCAGUGATT against PRDX1, the median seed-adjusted z-score was 0.288 (inactive).
For GCAUCUACAUGACCAACCUTT against GPR35 the value was -1.46 (active).
Next, GCAGGUACAUCUCGCCUGATT against ENO1: 0.0766 (inactive); GGAACAGCUUAAGAUUGAATT against GNG3: -0.186 (inactive); GGUCUUUAUUCGGAAGCGATT against ZNF525: 0.134 (inactive).
For the sequence GCAGCAAGAAGGUAGCACATT against ZNF598, the median seed-adjusted z-score was -0.303 (inactive).
GCUCAUUCCAGGUCAAUCATT against MLL3: the median seed-adjusted z-score was -0.248 (inactive).
On to GCAUCGACCUGAUUCACAATT against AP3B2, for which the median seed-adjusted z-score was -2.45 (active).
Next, CUAUAGUGGUUCAUCACAATT against GCNT1: 0.463 (inactive).
Next, GAAGAGCAGUGUACCAUCATT against STARD8: -0.135 (inactive); GCAUCGACAUGUCCUGGGATT against PUF60: 2.26 (active); GUGUGAAGGUAGACCGUGATT against SPATA20: 0 (inactive).
For GACGGCCUCUAUUACCUCUTT against LTB the value was 0.646 (inactive); for AACAGUAUCUUUCAGAAUATT against TMPRSS5, 1.25 (active).
Regarding CCAUAUUCCUCAUGCAUGUTT against FCRL5, the median seed-adjusted z-score is -0.138 (inactive).
GGGUGUCUGCGAUUAUCUUTT against WDFY1: the median seed-adjusted z-score is 0.979 (inactive).
Next, GGGUCAUCCGAGAAAAGAATT against ADAMTS17: 0.257 (inactive); GCUGAAGGCUUAUGAGUAUTT against KCNV2: -1.13 (active); GGAUCAUGCUGAGAUGCAATT against RASAL2: 0 (inactive).
For GAGAAGACCUUUAUACGAATT against XPOT the value was 0.366 (inactive); for GUAUCAGAAUGAGAGUUCUTT against ACP2, -0.00569 (inactive); for AGCUACUAGUGGAGCAGAATT against BAT1, -1.49 (active).
For GCUGUGCUAUGGGAGUUAATT against ADH1A the value was 0.624 (inactive); for GAUACUUUGCCGUCAAUUATT against CA5B, 0.317 (inactive).
On to AUACCUGAACAGUCCCUCATT against NOBOX, for which the median seed-adjusted z-score is -0.426 (inactive).
In the case of GCAAUUGAAUAUUGGAGUUTT against MED17, the median seed-adjusted z-score is -2.06 (active).
For GCCUUAUGAUGGAAGAGAUTT against EYA2 the value was 0.111 (inactive); for GGCCUAUGCUAAUCAUUCUTT against FANCA, 0.418 (inactive).
As to GAUGUAUUGUUACUACCAATT against SCNN1G, the median seed-adjusted z-score is -0.616 (inactive).
For GAGUUCACCCAGAUCGAAATT against CHMP6 the value was -1.81 (active); for GCAGAAUUCUCCUACCAAATT against ENTPD3, -0.28 (inactive).
Turning to CCAAGUUAUUGCUAUCAGATT against PPCS, the median seed-adjusted z-score is 0 (inactive).
Next, CCAGCGAGCUGAUCCUCAATT against MYCN: 0.00242 (inactive).
Consider CGAAGGCCUUGUGAACAGATT against FOSL1, for which the median seed-adjusted z-score is -0.431 (inactive).
Next, GCACCGUCAAGGAAGAUAATT against ADAMTSL1: -0.107 (inactive); CCUUCAUAGUCAACAGCAATT against MGC16703: 0.55 (inactive).
On to AGAGAAUCCAGGAUCAGAATT against CHIT1, for which the median seed-adjusted z-score was -0.578 (inactive).
Next, CCAUGCUCGUGGUGCACAATT against B3GNT7: -1.05 (active).
For CUAAUUCAACAUUACAUCATT against ZNF550 the value was 0.131 (inactive); for CCAGUACGCUAUGGACGUATT against MDN1, 0.187 (inactive); for CCAUGGAUUUUAUGAGGAATT against ECHDC1, 0.554 (inactive).
With GCAGCUUCACCUAUCCGAUTT against KLF4, the median seed-adjusted z-score is 0.883 (inactive).
On to UGCCCGUCAUUGUCUCCAATT against KCNA7, for which the median seed-adjusted z-score was 0.394 (inactive).
For GCAUCGGGAAUAAAAUUUATT against LSM2 the value was -1.48 (active).
Regarding GAAUUGGACUGGAUGCUAATT against DGKK, the median seed-adjusted z-score was 0 (inactive).
